Test results from the supplement of paper PMC6555819.

How the values were obtained:
Test in all cases: PBM binding z-score (relative to random genomic background probes); higher = stronger binding; sequences stand for … in GC…GCGATTGACAGCGTAGAATGAAGG
[1] = test system: FXR:RXRa (NR concentration 270 nM, RXRa partner concentration 90 nM)
How it was run: (§1)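 Custom Agilent 4×180K protein-binding microarrays carried double-stranded probes, each with a 34-nt variable region. These regions held direct-repeat seeds, single-nucleotide variants, half-site ablations and random human genomic background sequences. Ligand-free nuclear receptor dimers were incubated on the arrays for 1 h, antibodies against each partner (one per run) detected binding, and scanned fluorescence was regression-normalized. Binding z-scores take the random background probes as reference.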

[2] = test system: LXRa:RXRa (NR concentration 270 nM, RXRa partner concentration 90 nM)
How it was run: as §1

[3] = test system: LXRa homodimer (NR concentration 270 nM)
How it was run: as §1

[4] = test system: LXRb:RXRa (NR concentration 270 nM, RXRa partner concentration 90 nM)
How it was run: as §1

[5] = test system: LXRb homodimer (NR concentration 270 nM)
How it was run: as §1

[6] = test system: PPARa:RXRa (NR concentration 270 nM, RXRa partner concentration 90 nM)
How it was run: as §1

[7] = test system: PPARg:RXRa (NR concentration 180 nM, RXRa partner concentration 90 nM)
How it was run: as §1

[8] = test system: PPARg:RXRa 270nM:90nM, anti-RXR (NR concentration 270 nM, RXRa partner concentration 90 nM)
How it was run: as §1

[9] = test system: PPARg:RXRa 30nM:10nM, anti-RXR (NR concentration 30 nM, RXRa partner concentration 10 nM)
How it was run: as §1

[10] = test system: PPARg:RXRa 90nM:30nM, anti-RXR (NR concentration 90 nM, RXRa partner concentration 30 nM)
How it was run: as §1

[11] = test system: PPARg:RXRa DBDmut IVT, anti-RXR (DBD mutation: RXRa K156A/R161A, NR concentration 270 nM, RXRa partner concentration 90 nM)
How it was run: as §1

[12] = test system: PPARg:RXRa IVT, anti-PPARg (NR concentration 270 nM, RXRa partner concentration 90 nM)
How it was run: as §1

[13] = test system: PPARg DBDmut:RXRa IVT, anti-PPARg (DBD mutation: PPARg1 K132A/R137A, NR concentration 270 nM, RXRa partner concentration 90 nM)
How it was run: as §1

[14] = test system: PPARg DBDmut IVT, anti-PPARg (DBD mutation: PPARg1 K132A/R137A, NR concentration 270 nM)
How it was run: as §1

[15] = test system: PPARg homodimer (NR concentration 180 nM)
How it was run: as §1

[16] = test system: PXR:RXRa (NR concentration 270 nM, RXRa partner concentration 90 nM)
How it was run: as §1

[17] = test system: PXR homodimer (NR concentration 270 nM)
How it was run: as §1

[18] = test system: RARa:RXR (NR concentration 270 nM, RXRa partner concentration 90 nM)
How it was run: as §1

[19] = test system: RARa homodimer (NR concentration 270 nM)
How it was run: as §1

[20] = test system: RARb:RXRa (NR concentration 270 nM, RXRa partner concentration 90 nM)
How it was run: as §1

Sequence	PBM binding z-score [1]	PBM binding z-score [2]	PBM binding z-score [3]	PBM binding z-score [4]	PBM binding z-score [5]	PBM binding z-score [6]	PBM binding z-score [7]	PBM binding z-score [8]	PBM binding z-score [9]	PBM binding z-score [10]	PBM binding z-score [11]	PBM binding z-score [12]	PBM binding z-score [13]	PBM binding z-score [14]	PBM binding z-score [15]	PBM binding z-score [16]	PBM binding z-score [17]	PBM binding z-score [18]	PBM binding z-score [19]	PBM binding z-score [20]
CGAACTAGGTCATTGACAGGACAGTGAATAGTAA	4.56	2.89	0.461	2.07	0.0276	4.67	7.66	6.13	3.8	5.54	8.1	8.32	2.23	1.53	1.77	1.89	0.245	2.44	0.499	3.79
ACTAGCAGGCCAAGTTTGGGTCAGTCAAACAAAG	0.028	-0.244	-0.318	-0.0247	-0.904	0.619	-0.396	-0.173	-0.835	-0.45	0.456	0.754	-0.643	-0.95	-0.103	0.0962	-0.463	0.649	-0.408	1.21
ATCGAAAGGTAGAAGGTGAGTATACCCACCCGAA	0.00191	0.0493	-0.115	-0.132	0.0948	1.26	1.3	1.72	0.876	1.03	-0.39	0.667	1.35	-0.025	0.231	0.0568	0.241	0.388	0.608	0.615
ATCGAAAGGTCGAAGGTGAGTATCCCCACCCGAA	3.99	3.46	0.139	2.58	0.489	4.42	4.5	4.68	2.04	3.58	0.0448	2.14	0.338	0.675	1.12	2.87	-0.31	3.89	0.365	3.68
AGAACGAGGGCAATGAGTTGATAGAACGGGTGGC	0.324	0.221	-0.321	-0.103	-0.564	0.984	1.53	0.857	0.188	0.62	3.29	2.76	0.559	-0.194	0.0958	1.47	4.31	0.324	-0.124	1.83
TTACCAAGGTGAAAGGTAGTTGATGCACGCCTTG	0.796	0.851	-0.137	0.456	-0.64	2.7	3.76	4.56	2.81	4.51	2.96	3.26	0.619	0.152	0.643	0.603	-0.0575	1.41	0.138	1.56
CCTCGGAGGACAACAGGAGGTCTGAGCTGCCAGA	-0.506	-0.574	-0.845	-1.09	-1	-0.764	-0.138	-0.868	-1.36	-1.17	-0.107	-0.71	-1.05	-1.49	-0.258	-0.738	-0.871	-0.635	-0.516	0.983
GGAACGAGGGCATTCGATTTGATAGCATGGCGAT	0.98	0.589	-0.512	0.472	-0.24	1.49	1.13	1.23	0.159	0.731	3.33	2.39	0.437	-0.411	0.257	0.991	0.161	0.538	-0.351	1.96
GGGACGAGGGCAAAGTTGATAGCATCTGTCGACG	1.7	1.11	-0.058	1.41	0.182	3.68	6.58	6.7	5.3	6.62	2.42	3.76	0.246	0.748	1.07	1.44	0.491	1.48	0.362	2.46
CTACCAAAGTGAACAAGGTCGTTGATTACTATTC	0.664	0.808	0.427	1.39	0.463	1.34	0.212	0.215	0.23	-0.0383	0.74	0.473	0.238	0.295	0.64	1.76	1.48	1.47	0.789	0.821
TAACCAAGGTGAGCTGAGGTCGTTGATCCAACTC	2.66	1.63	-0.195	0.348	-0.934	1.81	0.206	0.531	-0.0525	0.137	0.67	1.99	-0.13	0.366	-0.0916	4.88	0.136	1.74	-0.541	1.81
CAAACTAGGGCACGAAAGGTCAAAGTCGAATGAC	5.64	6.93	6.08	5.54	1.5	6.49	8.39	7.22	5.17	7.03	7.59	8.38	2.22	0.682	2.46	5.93	1.28	6.53	1.46	4.98
CGAACTAGGTCATTGACAGAACAGTGAATAGTAA	4.26	2.84	0.516	2	0.18	4.66	7.52	6.34	4.05	5.58	7.82	8.32	1.7	2.64	1.37	1.39	-0.216	1.99	0.356	3.56
CCTCGGAGGACAGCAGGTCAGAGCTGTCCGCTTT	0.494	0.589	-0.357	-0.0868	-0.729	0.521	-0.863	-0.393	-1.22	-1.04	-0.0532	-0.162	-1.57	-1.57	0.113	0.0301	-0.196	0.742	-0.236	2.04
CCTTACGGGTCAAGGATATAGCACGGGTGGTACG	4.77	2.96	0.0404	2.45	-0.392	4.52	3.82	3.92	1.14	2.66	1.81	3.02	0.42	-0.469	1.43	2.54	0.0549	3.44	0.583	3.88
